Assay results reported in PubChem BioAssay.
Unmarked numbers belong to inactive results. Activity calls are given as the source filed them.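 The calls were made as follows, unless noted: active = mean inhibition above 46.68%, the untreated control wells mean plus 3 SD; inactive = the rest.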

Tests used:
[1] = molecular target: Nuclear receptor coactivator 1 (Homo sapiens) (UniProt Q15788); assay: NCOA1 GAL4-fusion reporter inhibition – cell-based, luminescence, quadruplicate, confirmation (AID 588820); details: HEK293 GAL4-SRC1 luciferase reporter, at 3.6 µM, hits give high values;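 also: 0% = DMSO wells and 100% = gossypol 36 µM treated wells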
[2] = repression of VP16-driven luciferase reporter – cell-based, luminescence, high throughput, counter-screen for SRC1 inhibitor project (AID 588824; in the data active = inhibition above about 25%); details: cell-based VP16 transactivation luciferase luminescence; at 3.6 µM; hits give high values

Sequence of Nuclear receptor coactivator 1 (Homo sapiens) (Q15788 whole entry, looked up, the tested form may be a part): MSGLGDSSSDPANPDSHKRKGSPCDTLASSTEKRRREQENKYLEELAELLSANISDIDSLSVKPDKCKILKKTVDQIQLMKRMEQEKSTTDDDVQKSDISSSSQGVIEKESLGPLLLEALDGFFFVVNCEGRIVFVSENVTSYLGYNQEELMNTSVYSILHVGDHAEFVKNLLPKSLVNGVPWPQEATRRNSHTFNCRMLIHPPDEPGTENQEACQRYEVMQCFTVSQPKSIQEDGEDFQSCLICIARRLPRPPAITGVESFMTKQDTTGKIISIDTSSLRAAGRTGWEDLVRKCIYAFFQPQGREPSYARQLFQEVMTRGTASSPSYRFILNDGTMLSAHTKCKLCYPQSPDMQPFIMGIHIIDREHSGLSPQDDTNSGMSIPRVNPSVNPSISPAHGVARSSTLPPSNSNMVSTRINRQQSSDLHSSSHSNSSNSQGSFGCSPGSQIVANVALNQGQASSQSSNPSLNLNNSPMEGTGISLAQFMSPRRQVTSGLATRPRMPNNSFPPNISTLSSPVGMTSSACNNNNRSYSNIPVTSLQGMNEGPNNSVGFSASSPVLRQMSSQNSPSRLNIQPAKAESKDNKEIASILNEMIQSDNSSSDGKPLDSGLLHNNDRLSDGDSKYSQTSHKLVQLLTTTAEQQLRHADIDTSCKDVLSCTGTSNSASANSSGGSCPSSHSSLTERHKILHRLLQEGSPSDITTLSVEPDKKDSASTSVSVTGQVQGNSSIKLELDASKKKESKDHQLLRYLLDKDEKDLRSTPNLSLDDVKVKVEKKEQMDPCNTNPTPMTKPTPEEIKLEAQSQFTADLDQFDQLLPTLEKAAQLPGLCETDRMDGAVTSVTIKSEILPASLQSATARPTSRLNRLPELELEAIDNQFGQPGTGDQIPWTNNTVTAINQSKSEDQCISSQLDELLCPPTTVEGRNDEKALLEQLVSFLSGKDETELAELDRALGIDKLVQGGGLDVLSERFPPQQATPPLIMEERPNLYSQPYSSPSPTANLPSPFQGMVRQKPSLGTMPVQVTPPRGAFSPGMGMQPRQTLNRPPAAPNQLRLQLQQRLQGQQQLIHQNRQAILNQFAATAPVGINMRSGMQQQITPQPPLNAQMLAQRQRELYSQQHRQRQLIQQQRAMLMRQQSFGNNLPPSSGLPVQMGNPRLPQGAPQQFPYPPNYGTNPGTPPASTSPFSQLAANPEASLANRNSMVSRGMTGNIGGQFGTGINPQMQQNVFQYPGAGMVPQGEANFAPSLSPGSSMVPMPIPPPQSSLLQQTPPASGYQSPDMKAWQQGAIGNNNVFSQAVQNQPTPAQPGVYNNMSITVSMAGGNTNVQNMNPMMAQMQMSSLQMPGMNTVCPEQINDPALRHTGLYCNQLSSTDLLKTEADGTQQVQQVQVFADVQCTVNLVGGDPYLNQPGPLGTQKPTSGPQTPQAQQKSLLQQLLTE

Structure (SMILES) | inhibition [1] [%] | inhibition [2]
COCCn1c(C)cc(C(=O)CSc2nc3ccccc3s2)c1C | -45.7 | 6.14%
COc1ccc(NS(=O)(=O)c2cc(NC(=O)CC(C)(C)C)ccc2N2CCCC2)cc1 | -10.7 | -1.18%
CC(=O)c1cccc(NC(=O)COc2cc3oc(=O)c(CC(C)O)c(C)c3cc2Cl)c1 (stereo not drawn) | 28.4 | 22%
CC(C)(C)OC(=O)N(CCc1ccccc1)Cc1ccc(OCc2cccc(NC(=O)C3CCCC3)c2)cc1 | -0.88 | -7.49%
CN(Cc1ccccc1)C(=O)c1ccc(NC(=O)C2CCCN(C(=O)OC(C)(C)C)C2)cc1 (stereo not drawn) | -1.28 | 8.32%
COc1ccc(-n2cnc(N)c2C(=O)c2cccc([N+](=O)[O-])c2)cc1 | 38.1 | 18.6%
CC(=O)N/C(=N/c1nc(C)cc(C)n1)Nc1cccc(C)c1C | -0.27 | -6.32%
C=C(C)Cn1c(SCC(=O)O)nc2c1c(=O)[nH]c(=O)n2C | 5.38 | 10.2%
COc1ccc(-n2cc(-c3ccccc3)c3c(N4CCOCC4)ncnc32)cc1 | -50.7 | -1.14%
O=C(NCc1ccccc1)c1cc(S(=O)(=O)N2CCCCC2)ccc1N1CCOCC1 | -1.88 | 11.3%
CCOc1cccc2cc(C(=O)N3CC(C)OC(C)C3)c(=O)oc12 (stereo not drawn) | -9.95 | -2.83%
CCCC(=O)N1CCCC(c2cc(C(=O)Nc3ccccc3)no2)C1 (stereo not drawn) | -49.1 | -30.6%
O=C(Cc1cccs1)N(CC1CCCO1)C1(C(=O)NC2CCCC2)CCCCC1 (stereo not drawn) | 3.51 | 17.6%
O=C(NC1CCCCC1)C(c1ccc(F)cc1)N(CCCN1CCOCC1)C(=O)c1ccc(CN2CCOCC2)o1 (stereo not drawn) | -0.03 | 3.53%
Cn1c(=O)[nH]c(=O)c2c1nc(N1CCCCC1)n2CC(O)COc1ccc([N+](=O)[O-])cc1 (stereo not drawn) | -27.8 | -19%
Cc1ccc(C)c(CN2C(=O)c3ccccc3S(=O)c3ccc(C(=O)N4CCN(c5ccccn5)CC4)cc32)c1 (stereo not drawn) | -18.5 | 77.7% (active)
O=C(NCc1ccco1)c1cccc(NC(=O)c2ccco2)c1 | 28.5 | 50% (active)
Cc1ccccc1C(=O)/C(C#N)=N/Nc1c(C)n(C)n(-c2ccccc2)c1=O | 34.3 | 21.1%
CCOC(=O)C(Cc1c(F)cccc1Cl)c1ccno1 (stereo not drawn) | -2.31 | -14.2%
COc1cc(C=C2CCCC(=Cc3ccc(OCC4CO4)c(OC)c3)C2=O)ccc1OCC1CO1 (stereo not drawn) | -119 | 9.37%
CCOC(=O)CSc1cc(-c2ccccc2)nc2ncnn12 | 17.9 | 4.7%
CCOc1ccc(-c2nnc3ccc(SCC(=O)NCc4ccco4)nn23)cc1 | -6.9 | -3.63%
CCN1CCS/C1=C/C=C/C1=[N+](CC)CCS1 | -22.7 | 47% (active)
COc1ccc2c(c1)c(C(=O)CN1CCN(Cc3ccccc3)CC1)c(C)n2C | -13.6 | -0.22%
CN1C(=O)C(O)(C2CCCCCC2=O)c2ccccc21 (stereo not drawn) | -7.54 | -0.98%

Structure (SMILES) | inhibition [1] [%] | inhibition [2]
COc1ccc(C[C@H]2COC(=O)[C@@H]2Cc2ccc(OC3OC(CO)C(O)C(O)C3O)c(OC)c2)cc1OC (stereo partly drawn) | 9.39 | 31% (active)
Cc1cc(C)c(CN2CCN(C(=O)Cn3cnc4c(OCc5ccccc5)ncnc43)CC2)c(C)c1 | 4.65 | 38.5% (active)
Cc1cn(Cc2ccccc2Cn2cc(C)c(=O)[nH]c2=O)c(=O)[nH]c1=O | -23.2 | -5.61%
CCn1c(=O)n(CC)c2cc(N3CCCC3)c(NC(=O)c3ccccc3OC)cc21 | -13.7 | -7.42%
Cc1ccc(S(=O)(=O)N(C)c2ccc(C(=O)N3CCN(Cc4ccc5c(c4)OCO5)CC3)cc2)cc1 | 9.2 | 30% (active)
CC(=O)c1cccc(NC(=O)c2ccc(CN3CCc4ccccc4C3)cc2)c1 | -1.99 | 9.39%
O=C(CS(=O)c1ccc(F)cc1)N1CCOCC1 (stereo not drawn) | -1.56 | -3.56%
CCN(C(=O)CN1C(=O)S/C(=C\c2cccc(Cl)c2)C1=O)C1CCS(=O)(=O)C1 (stereo not drawn) | 4.59 | 4.57%
O=C(Nc1ccc(Oc2ccccc2)cc1)c1ccc2sc([C@H]3C[C@H](O)[C@@H](CO)O3)nc2c1 | -13.8 | 19.3%
CC(C)n1c(SCC(=O)Nc2nc3c(s2)CCCC3)nc2c1c(=O)n(C)c(=O)n2C | 29.2 | 23.6%
Cc1ccc(S(=O)(=O)N(C)c2ccc(C(=O)Nc3ccccc3C(=O)N3CCOCC3)cc2)cc1 | -10.1 | -3.41%
O=C(Nc1ccc(F)cc1F)c1c(C(F)(F)F)ccnc1Oc1cccc(C(F)(F)F)c1 | -2.06 | -3.8%
CCCNC(=O)C1(C)CCCN(Cc2cccc(C#N)c2)C1 (stereo not drawn) | 36.4 | 26% (active)
Cc1nnc(N2CCCC(C(=O)NCc3ccc(OC(C)C)cc3)C2)c2nn(-c3ccccc3)c(C)c12 (stereo not drawn) | -12.5 | -13.1%
CC(NC(=O)COC(=O)c1cccs1)c1ccccc1 (stereo not drawn) | 15.5 | 13.6%
COc1cccc(N2CC(NS(=O)(=O)c3cccnc3)CC2=O)c1 (stereo not drawn) | -40.7 | -8.11%
NC(=O)c1ccc(N2CCN(S(=O)(=O)c3ccccc3)CC2)c([N+](=O)[O-])c1 | -20.8 | 31.9% (active)
CCCc1cc(C(=O)N(C)CC(=O)Nc2ccc(OCC)c(OCC)c2)sc1C | 20.5 | 17.3%
COCCOc1ccc(C(F)(F)F)cc1NC(=O)c1ccc(C(F)(F)F)cc1 | 6.49 | 3.69%
CN1C(=O)[C@H](Cc2ccc([N+](=O)[O-])cc2)NC1=S | 27.2 | 26.4% (active)
COc1cccc(-c2cc(C(=O)Nc3cc(C)n(Cc4ccc(Cl)cc4)n3)no2)c1 | 1.04 | 18.9%
O=C(NC1CCCC1)C(c1ccccc1)N(Cc1ccco1)C(=O)Cc1cccs1 (stereo not drawn) | 17.7 | 31.5% (active)
CCOC(=O)N1CCc2c(sc(NC(=O)CN3CCOCC3)c2C(=O)Nc2ccccc2)C1 | -17.7 | -5.16%
CC1=C(C(=O)OCc2ccccc2)C(c2ccsc2)C(C#N)=C(N)O1 (stereo not drawn) | -1.74 | 3.63%
